This is an account of results in PubChem BioAssay AID651820 (National Center for Advancing Translational Sciences (NCATS), 2012).

Among all 340,000 compounds or so, about 12,000 (3.5%) were called active. About 18% were inconclusive and are not listed. The entries come from a sample that favours actives as a whole. Unmarked numbers belong to inactive results. Calls follow the shape of the dose curve; as a rule, active = well fitted inhibition curve with a large enough effect; inconclusive = small, poorly fitted or top-dose-only effect, or another doubt; inactive = no such curve, though single readings can be large or run the other way.
% is scaled to controls: 0 for no effect and ±100 for the full control effect.

The assay can be described thus: qHTS Assay for Inhibitors of Hepatitis C Virus (HCV). The settings on record: Huh7.5.1 HCVcc-Cre infection, luciferase reporter, 44 h; series mostly up to 41.8 µM; activity change, negative = inhibition: at the top concentration. From the text:
Hepatitis C virus (HCV) infects about 200 million people in the world. Many infected people progress to chronic liver disease including cirrhosis with a risk of developing liver cancer. To date, there is no effective vaccine for hepatitis C. Current therapy based on interferon is only effective in about half of the patients and is associated with significant adverse effects. The fraction of people with HCV who can complete a successful treatment is estimated to be no more than 10 percent. Recent development of direct-acting antivirals against HCV, such as protease and polymerase inhibitors, is promising but still requires combination with peginterferon and ribavirin for maximal efficacy. In addition, these agents are associated with high rate of resistance and many have significant side effects. Due to the lack of a culture system for infectious HCV, the search for new HCV drugs has been greatly hampered. […] High-throughput screening (HTS) with an infectious HCV system would cover the complete spectrum of potentially druggable targets in all stages of HCV lifecycle, and would have more biological relevance than other cell-based assays. Moreover, targeting several key processes in the viral life cycle may not only increase antiviral efficacy; more importantly, it may also reduce the capacity of the virus to develop resistance to the compound. The goal of this project is to identify novel HCV inhibitors as new therapies for hepatitis C, using a highly sensitive and specific assay platform which is based on a HCV infectious cell culture system established in the laboratory and adapted for high-throughput HCV drug screen. NIH Chemical Genomics Center [NCGC] NIH Molecular Libraries Probe Centers Network [MLPCN] MLPCN Grant: MH095511 Assay Submitter (PI): Jake Liang, NIDDK
The assay will start with plating 1,000 cells/well in 3 µL volume and culture for 4 h. Then 23 nL of compounds from the library collection will be added to each well, followed by adding 2.5 µL of HCVcc-Cre virus (~ 0.5 moi) and further cultured for 44 h before the luciferase assay. A volume of 4.5 µL luciferase substrates will be added to each well and the plates will be incubated at room temperature for 15 min. and then read for 15 sec. for the luciferase activity
(In general: In qHTS, concentration-response curves come from the screen itself.)
In the case of `COc1ccc2nc(NC(=O)NC3CCCCC3)sc2c1`, the “activity change, negative = inhibition” value was -5.76% (inactive).

Take `CCOC(=O)C1CCCN(C(=O)c2ccc(C)c(S(=O)(=O)N3CCCCC3)c2)C1` (stereo unspecified): the “activity change, negative = inhibition” value was 21.1% (inactive).

With `CCc1cccc(NC(=O)COC(=O)c2cc(=O)c3ccccc3o2)c1`, the “activity change, negative = inhibition” value was 0.189% (inactive).

For `COc1ccccc1CN(C)C(=O)c1cc2ccccc2o1`, the “activity change, negative = inhibition” value is 4.38% (inactive).

On to `O=C(CNC(=O)c1n[nH]c2ccccc12)Nc1cc(Cl)ccc1Cl`, for which the “activity change, negative = inhibition” value was 3.28% (inactive).

On to `CC(C)c1cc(C(=O)O)n[nH]1`, for which the “activity change, negative = inhibition” value was 13.7% (inactive).

In the case of `CC(NC(=O)c1ccccc1)C(=O)OCC(=O)Nc1cccc(S(=O)(=O)N2CCCC2)c1` (stereo unspecified), the “activity change, negative = inhibition” value is 11.6% (inactive).

As to `COc1ccc(NS(=O)(=O)c2ccc(NC(=O)c3ccc(N(C)S(C)(=O)=O)cc3)cc2)cc1`, the Potency is 5.62 µM (active).

In the case of `CCN(CC)S(=O)(=O)c1cc(C(=O)Nc2cc(S(=O)(=O)N3CCOCC3)ccc2N2CCCC2)ccc1F`, the “activity change, negative = inhibition” value was -4.92% (inactive).

`O=c1oc(-c2ccco2)nc2sc3c(c12)CCCCC3`: the “activity change, negative = inhibition” value is 0.369% (inactive).

Turning to `COc1ccccc1C(=O)COC(=O)COc1ccc(C#N)cc1`, the “activity change, negative = inhibition” value was 12.2% (inactive).

Take `O=C(NNC(=O)c1cc(S(=O)(=O)N2CCCCC2)ccc1Cl)c1ccccc1O`: the “activity change, negative = inhibition” value is -11.9% (inactive).

For the molecule `COc1ccccc1OCCn1c(SCC(N)=O)nc2ccccc21`, the “activity change, negative = inhibition” value is 7.46% (inactive).

`COc1ccc(-c2cnc(SCCNC(=O)c3ccc4c(c3)OCO4)[nH]2)cc1`: the activity change, negative = inhibition is 14.4% [at 8.37 µM].

For the molecule `Brc1ccccc1CN1CCC(Cc2ccccc2)CC1`, the “activity change, negative = inhibition” value was 13.6% (inactive).

Consider `CCc1ccc(C(=O)NNC(=O)C2CCN(c3ncnc4sc(C)c(C)c34)CC2)cc1`, for which the Potency was 12.6 µM (active).

In the case of `O=C(COC(=O)/C=C/c1ccc(OC(F)F)cc1)NC1CCCCC1`, the “activity change, negative = inhibition” value is 7.61% (inactive).

Regarding `COc1ccc(N=C2C=CC(=O)O2)cc1`, the “activity change, negative = inhibition” value was 2.73% (inactive).

Turning to `Cn1nccc1NC(=O)Nc1ccc(OC(F)(F)F)cc1`, the “activity change, negative = inhibition” value was 4.83% (inactive).

On to `Cc1ccc(S(=O)(=O)N2CCC(C(=O)N3CCCCCCC3)CC2)cc1`, for which the “activity change, negative = inhibition” value was 19.1% (inactive).

With `COc1ccc(C(CNC(=O)c2ccc(NS(=O)(=O)c3ccc(F)c(C)c3)cc2)N(C)C)cc1` (stereo unspecified), the “activity change, negative = inhibition” value was -7.07% (inactive).

As for `O=C(COC(=O)c1cccs1)Nc1ccccc1Cl`, the “activity change, negative = inhibition” value was 7.58% (inactive).

`COc1ccc(C(=O)CN2C(=O)NC3(CCc4ccccc43)C2=O)c(OC)c1` (stereo unspecified): the “activity change, negative = inhibition” value is 4.95% (inactive).

For the molecule `CCOC(=O)c1c(NC(=O)C(C)Sc2c[nH]c3ccccc23)sc2c1CCC2` (stereo unspecified), the Potency is 11.2 µM (active).

Regarding `CC(C)c1cc(C(=O)N/N=C/C(Br)=C/c2ccccc2)n[nH]1`, the Potency was 22.4 µM (active).

Turning to `Cc1cccc(NC(=O)c2sc3nc4c(c(-c5ccco5)c3c2N)CCC4)c1`, the “activity change, negative = inhibition” value was -12.9% (inactive).

In the case of `Cc1ccc(NC(=O)C2CCCN2C(=O)OCc2ccccc2)cc1C` (stereo unspecified), the “activity change, negative = inhibition” value was -3.3% (inactive).

Regarding `COc1ccc(C(=O)OCC(=O)c2ccc(Cl)s2)c(OC)c1OC`, the Potency is 2.51 µM (active).

Take `C/C(=N\NC(=O)Cc1ccc(Cl)cc1)c1ccccn1`: the Potency was 7.08 µM (active).

With `CN(CC(=O)Nc1ccc(C(N)=O)cc1)S(=O)(=O)c1ccc2c(c1)OCCO2`, the “activity change, negative = inhibition” value was -10.4% (inactive).

With `Cc1cc2nc(-c3ccc(NC(=O)c4cccnc4)cc3)oc2cc1C`, the “activity change, negative = inhibition” value was -25.6% (inactive).

Take `CC(=O)Oc1cc2c(C(=O)NCCN3CCOCC3)c(C)oc2c2ccccc12`: the Potency was 10 µM (active).

As for `COc1ccc(OC)c(CNC(=O)Cn2nc(C)c3c(C)n(-c4ccc(C)cc4)nc3c2=O)c1`, the Potency was 3.98 µM (active).

Consider `Cc1cc2oc3ccc(NCCC4CCCN4C)cc3c(=O)c2cc1C` (stereo unspecified), for which the Potency was 14.1 µM (active).

`Oc1ccc2ccccc2c1N=Nc1nccs1`: the Potency is 8.91 µM (active).

Consider `CCOc1ccc(S(=O)(=O)N2CCC(C(=O)NCC(=O)Nc3cccc(Cl)c3C)CC2)cc1`, for which the “activity change, negative = inhibition” value is 5.38% (inactive).

For `CCOC(=O)CCC(NC(=O)c1ccc(CNc2nc3cc(C(F)(F)F)ccc3nc2C(=O)OCC)cc1)C(=O)OCC` (stereo unspecified), the “activity change, negative = inhibition” value was -22.8% (inactive).

As to `COc1ccc(Cl)cc1C(=O)OCC(=O)NCc1cccs1`, the “activity change, negative = inhibition” value was 9.75% (inactive).

In the case of `Cn1c(N)c(C(=O)COC(=O)c2cccc(S(=O)(=O)N3CCOCC3)c2)c(=O)n(C)c1=O`, the “activity change, negative = inhibition” value was 0.421% (inactive).

As to `Cc1ccc(S(=O)(=O)CCC(=O)OCC(=O)NCCc2ccc(S(N)(=O)=O)cc2)cc1`, the “activity change, negative = inhibition” value was 19.7% (inactive).

As for `CC(=O)Nc1ccc(NC(=O)CS(=O)(=O)c2cn(CC(=O)N3CCCCC3)c3ccccc23)cc1`, the “activity change, negative = inhibition” value is 5.01% (inactive).

For `Cc1ccn(-c2cccc(-n3ccc(C)n3)n2)n1`, the “activity change, negative = inhibition” value is 11.3% (inactive).

Turning to `COc1ccc(-c2cc(C(=O)N/N=C/c3cccnc3)c3ccccc3n2)c(OC)c1`, the “activity change, negative = inhibition” value is -20.3% (inactive).

With `CCCCCCSc1ccc([C@@H]2[C@@H]3C(=O)N(CC)C(=O)[C@@H]3[C@]3(C(=O)OC)CCCCN23)cc1OC`, the “activity change, negative = inhibition” value was 5.98% (inactive).

For the molecule `CCCCn1c(N)c(N(CC(C)C)C(=O)CN(C)S(=O)(=O)c2ccc(F)cc2)c(=O)[nH]c1=O`, the “activity change, negative = inhibition” value is 2.2% (inactive).

`CC(C)N(Cc1nnc(-c2ccc(Cl)cc2)o1)C(=O)C1=COCCO1`: the activity change, negative = inhibition was -0.237% [at 8.37 µM].

`NC(=O)c1ccc(NC(=O)COC(=O)c2ccc([N+](=O)[O-])cc2)cc1`: the “activity change, negative = inhibition” value was 11.3% (inactive).

Turning to `CN(C(=O)c1cccc(NC(=O)Cc2ccc(NC(=O)C3CCCN(C(=O)C4CCCC4)C3)cc2)c1)C1CCC1` (stereo unspecified), the activity change, negative = inhibition is -26.3% [at 8.37 µM].

On to `O=C(CCNS(=O)(=O)c1ccccc1C(F)(F)F)Nc1ccncc1`, for which the “activity change, negative = inhibition” value was 8.22% (inactive).

With `O=C(c1ccc(Cl)c(S(=O)(=O)N2CCCCC2)c1)N1CCCCCC1`, the “activity change, negative = inhibition” value is -27.9% (inactive).

In the case of `CC(=O)Nc1ccc(-c2nc3ccccc3o2)cc1`, the “activity change, negative = inhibition” value is -1.93% (inactive).
